# Experimental data from paper PMC11062922 (Nature Chemical Biology, 2023).
# Like-named read-outs stand apart in the source and are kept apart here.
# Legend:
# Parameters in all cases: species or system human, MV4-11 + K-562 + COLO205 + SK-N-BE2 + OVCAR-8
# IRAK1 = settings: read-out: apparent Kd; compound concentrations:100 nM and 1000 nM (sheet 'Samples'); n = 1
# CSNK1G1 = settings: read-out: apparent Kd; compound concentrations:100 nM and 1000 nM (sheet 'Samples'); n = 1
# CAMK4 = settings: read-out: apparent Kd, n = 1
# MAP2K5 = settings: read-out: apparent Kd; compound concentrations:100 nM and 1000 nM (sheet 'Samples'); n = 1
# PIM2 = settings: read-out: apparent Kd; compound concentrations:100 nM and 1000 nM (sheet 'Samples'); n = 1
# NTRK1 = settings: read-out: apparent Kd, n = 1
# PIM1 = settings: read-out: apparent Kd; compound concentrations:100 nM and 1000 nM (sheet 'Samples'); n = 1
# STRADA = settings: read-out: apparent Kd, n = 1
# TBK1 = settings: read-out: apparent Kd; compound concentrations:100 nM and 1000 nM (sheet 'Samples'); n = 1
# MERTK = settings: read-out: apparent Kd; compound concentrations: 100 nM and 1000 nM (sheet 'Samples'), CATDS: 0.152685994301652; n = 1
# ERN1 = settings: read-out: apparent Kd, n = 1
# SYK = settings: read-out: apparent Kd; compound concentrations:100 nM and 1000 nM (sheet 'Samples'); n = 1
# PRKCI = settings: read-out: apparent Kd; compound concentrations:100 nM and 1000 nM (sheet 'Samples'); n = 1
# PRKX;PRKY = settings: read-out: apparent Kd; compound concentrations: 100 nM and 1000 nM (sheet 'Samples'), CATDS: 5.9384973682941697E-2; n = 1
# MAPK1 = settings: read-out: apparent Kd; compound concentrations: 100 nM and 1000 nM (sheet 'Samples'), CATDS: 2.7105315036477701E-2; n = 1
# PRKDC = settings: read-out: apparent Kd; compound concentrations: 100 nM and 1000 nM (sheet 'Samples'), CATDS: 3.7580559894827101E-2; n = 1
# [1] = compound concentrations:100 nM and 1000 nM (sheet 'Samples')
compound,measurement,setting,value
CN(C)CC(O)COc1ccc(Nc2nccc(-c3cnn4nc(N5CCOCC5)ccc34)n2)cc1 (stereo not shown) [GW767488X],potency estimated from few doses,IRAK1,0.08 µM
CNc1cc(-c2ccc3c(N)n[nH]c3c2)nc(N)n1 [GSK2224810A],potency estimated from few doses,CSNK1G1,2.2 µM
O=C(O)C(F)(F)F.O=c1[nH]ccc2nc(N[C@@H]3CCNC3)nc(Nc3cc(Cl)cc(Cl)c3)c12 [GSK2188764A],potency estimated from few doses,CAMK4; [1],0.977 µM
same,potency estimated from few doses,MAP2K5,0.207 µM
same,potency estimated from few doses,PIM2,2.03 µM
COc1cc[nH]c1/C=C1\C(=O)Nc2ccc([N+](=O)[O-])c(N3CC[C@@H](O)C3)c21 [RO0504985-000],potency estimated from few doses,"NTRK1; compound concentrations: 100 nM and 1000 nM (sheet 'Samples'), CATDS: 3.6845933962960403E-2",0.886 µM
Cc1occc1-c1nc(N)c(OC[C@@H](N)Cc2c[nH]c3ccccc23)cc1-c1cc2c(C)n[nH]c2cn1 [GSK1660450B],potency estimated from few doses,CSNK1G1,1.34 µM
same,potency estimated from few doses,PIM1,0.0927 µM
COc1cc[nH]c1/C=C1\C(=O)Nc2ccc(F)c(C#C[C@@H](O)[C@@H](N)[C@@H](C)O)c21 [RO0283120-000],potency estimated from few doses,NTRK1; [1],1.43 µM
same,potency estimated from few doses,STRADA; [1],2.01 µM
Cc1cc(NC(=O)c2cccc(NC(=O)/C=C/CN(C)C)c2)ccc1Nc1nccc(-c2cccnc2)n1 [JNK-IN-7],potency estimated from few doses,IRAK1,0.111 µM
Nc1nc(-c2ccc3c(N)n[nH]c3c2)cc(N2CCCC(NC(=O)c3ccccc3)C2)n1 (stereo not shown) [GSK2286775B],potency estimated from few doses,CAMK4; [1],1.09 µM
same,potency estimated from few doses,TBK1,0.342 µM
Cl.Cn1c(=O)c(Cc2ccccc2F)cc2cnc(NC3CCOCC3)nc21 [RO3305377-001],potency estimated from few doses,"CAMK4; compound concentrations: 100 nM and 1000 nM (sheet 'Samples'), CATDS: 1.6194401739627301E-2",2.15 µM
CN[C@H](C#Cc1c(F)ccc2c1/C(=C/c1[nH]ccc1OC)C(=O)N2)CO.Cl [RO0283049-001],potency estimated from few doses,"NTRK1; compound concentrations: 100 nM and 1000 nM (sheet 'Samples'), CATDS: 2.3877325037377599E-2",0.949 µM
Cn1cc(C2=C(c3c(S(C)=O)n(C)c4ccccc34)C(=O)NC2=O)c2ccccc21 (stereo not shown) [RO0317379-000],potency estimated from few doses,MERTK,0.59 µM
O=C(Nc1n[nH]c2nc(-c3ccccc3O)ccc12)C1CC1 [SB-711880],potency estimated from few doses,ERN1; [1],1.7 µM
same,potency estimated from few doses,SYK,1.76 µM
CCn1c(-c2nonc2N)nc2cncc(C(=O)N3CC[C@H](N)C3)c21.Cl [SB-772077-B],potency estimated from few doses,PIM1,0.0308 µM
same,potency estimated from few doses,PIM2,0.122 µM
same,potency estimated from few doses,PRKCI,0.606 µM
Nc1nccc(-c2ccc3c(N)n[nH]c3c2)n1 [GSK1034945A],potency estimated from few doses,PRKCI,1.24 µM
CCn1c(-c2nonc2N)nc2cncc(Br)c21 [SB-738004],potency estimated from few doses,PRKCI,0.483 µM
COc1cccc(C2=C(c3c(C)n(C)c4ccccc34)C(=O)NC2=O)c1 [RO3300167-000],potency estimated from few doses,"ERN1; compound concentrations: 100 nM and 1000 nM (sheet 'Samples'), CATDS: 7.9309280446682603E-2",1.54 µM
O=C1N=C(NCCc2ccccc2Cl)S/C1=C\c1ccc2ncccc2c1 [RO4498484-000],potency estimated from few doses,PRKX;PRKY,1.83 µM
CCC(CC)(CC)n1cnc2c(N)ncnc21 [SKF-97620],potency estimated from few doses,MAPK1,1.35 µM
same,potency estimated from few doses,PRKDC,0.583 µM
same,potency estimated from few doses,"STRADA; compound concentrations: 100 nM and 1000 nM (sheet 'Samples'), CATDS: 2.3464375070220901E-2",2.22 µM
